# In PubChem BioAssay (EPA / NIEHS):
# Records with an inconclusive call do not appear. More than one record can exist for a structure, and the calls need not agree. Active and inactive are the calls of the source. How the source made its calls, unless noted: active means hit-call score of the fitted dose curve at least 0.9, where 1 is the maximum; inactive means score below 0.9.
# Key:
# [1] = target: human RAR-related Orphan Receptor gamma (RORg), RORC (gene 6097) (UniProt P51449); assay: ATG_RORg_TRANS: Attagene TRANS-FACTORIAL HepG2 Assay for human RAR-related Orphan Receptor gamma (RORg) (AID 2283011; active means hit-call score of the fitted dose curve at least 0.9, where 1 is the maximum)
# human RAR-related Orphan Receptor gamma (RORg), RORC (gene 6097), sequence (P51449 whole entry, looked up, the tested form may be a part): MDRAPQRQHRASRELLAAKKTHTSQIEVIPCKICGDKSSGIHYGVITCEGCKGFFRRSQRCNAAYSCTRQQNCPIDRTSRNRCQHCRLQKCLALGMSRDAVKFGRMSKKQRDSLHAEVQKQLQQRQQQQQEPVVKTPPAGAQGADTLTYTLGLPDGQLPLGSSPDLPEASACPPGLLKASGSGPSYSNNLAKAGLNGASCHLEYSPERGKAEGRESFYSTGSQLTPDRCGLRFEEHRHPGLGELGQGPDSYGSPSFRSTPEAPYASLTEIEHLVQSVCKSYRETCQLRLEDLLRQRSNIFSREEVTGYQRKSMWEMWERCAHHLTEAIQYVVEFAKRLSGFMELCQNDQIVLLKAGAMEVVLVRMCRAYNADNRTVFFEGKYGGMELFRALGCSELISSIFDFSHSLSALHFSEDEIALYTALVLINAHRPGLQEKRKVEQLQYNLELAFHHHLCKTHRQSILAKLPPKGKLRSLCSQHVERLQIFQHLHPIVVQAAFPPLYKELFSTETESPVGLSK
# Outline: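 Readout: reporter transcript induction (RT-PCR, fluorescent primer extension, capillary electrophoresis) after 24 h compound exposure of transiently transfected HepG2 cells carrying a RORg-Gal4 chimera and GAL4-UAS reporters; DMSO served as baseline, with increasing signal fitted.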
# [2] = target: Retinoic acid receptor RXR-alpha (Homo sapiens) (UniProt P19793); assay: ATG_RXRa_TRANS: Attagene TRANS-FACTORIAL HepG2 Assay for human Retinoid X Receptor alpha (RXRa) (AID 2283012; active means hit-call score of the fitted dose curve at least 0.9, where 1 is the maximum)
# Retinoic acid receptor RXR-alpha (Homo sapiens), sequence (P19793 whole entry, looked up, the tested form may be a part): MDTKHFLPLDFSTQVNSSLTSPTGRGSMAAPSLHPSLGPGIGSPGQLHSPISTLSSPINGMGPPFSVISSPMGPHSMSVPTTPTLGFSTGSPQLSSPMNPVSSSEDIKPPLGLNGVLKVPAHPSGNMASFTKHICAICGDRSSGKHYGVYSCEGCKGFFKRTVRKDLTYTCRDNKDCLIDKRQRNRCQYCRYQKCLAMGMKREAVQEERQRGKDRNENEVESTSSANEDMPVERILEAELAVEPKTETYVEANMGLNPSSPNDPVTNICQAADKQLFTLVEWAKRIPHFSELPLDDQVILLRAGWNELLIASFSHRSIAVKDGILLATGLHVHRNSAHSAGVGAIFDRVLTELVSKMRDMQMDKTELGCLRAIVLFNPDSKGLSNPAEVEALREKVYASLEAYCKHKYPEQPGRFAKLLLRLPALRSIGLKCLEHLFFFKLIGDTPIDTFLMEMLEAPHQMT
# Outline: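 HepG2 cells transiently transfected with multiplexed GAL4-UAS reporter units and chimeric NR-GAL4 fusions, dosed 24 h. Reporter mRNA measured by RT-PCR, FAM labelling, HpaI digestion and capillary electrophoresis; gain-of-signal fitted relative to DMSO baseline.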
# [3] = target: human Retinoid X Receptor beta (RXRb), RXRB (gene 6257) (UniProt P28702); assay: ATG_RXRb_TRANS: Attagene TRANS-FACTORIAL HepG2 Assay for human Retinoid X Receptor beta (RXRb) (AID 2283013; active means hit-call score of the fitted dose curve at least 0.9, where 1 is the maximum)
# human Retinoid X Receptor beta (RXRb), RXRB (gene 6257), sequence (P28702 whole entry, looked up, the tested form may be a part): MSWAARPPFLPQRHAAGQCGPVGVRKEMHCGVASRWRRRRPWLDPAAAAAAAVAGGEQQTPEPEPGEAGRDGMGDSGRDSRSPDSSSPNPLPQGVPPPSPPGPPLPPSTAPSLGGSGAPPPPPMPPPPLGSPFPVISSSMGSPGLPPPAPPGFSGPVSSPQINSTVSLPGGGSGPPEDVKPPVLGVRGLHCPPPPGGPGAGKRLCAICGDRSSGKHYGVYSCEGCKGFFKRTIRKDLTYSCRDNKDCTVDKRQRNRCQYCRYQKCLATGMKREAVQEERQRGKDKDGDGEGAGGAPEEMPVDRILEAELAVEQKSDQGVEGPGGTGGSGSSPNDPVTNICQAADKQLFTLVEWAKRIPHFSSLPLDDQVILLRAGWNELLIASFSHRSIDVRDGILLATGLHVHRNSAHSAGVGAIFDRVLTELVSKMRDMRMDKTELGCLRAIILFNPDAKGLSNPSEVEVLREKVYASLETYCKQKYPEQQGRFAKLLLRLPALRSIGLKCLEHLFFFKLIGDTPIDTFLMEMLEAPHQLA
# Outline: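 HepG2 cells transiently transfected with multiplexed reporter units driven by GAL4-UAS and exogenous chimeric NR-Gal4 proteins; treated 24 h. Reporter mRNA measured by RT-PCR, 6-FAM labelling and capillary electrophoresis; gain-of-signal fitted versus DMSO baseline.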
# [4] = target: human Thyroid Receptor alpha (THRa1), THRA (gene 7067) (UniProt P10827); assay: ATG_THRa1_TRANS: Attagene TRANS-FACTORIAL HepG2 Assay for human Thyroid Receptor alpha (THRa1) (AID 2283014; active means hit-call score of the fitted dose curve at least 0.9, where 1 is the maximum)
# human Thyroid Receptor alpha (THRa1), THRA (gene 7067), sequence (P10827 whole entry, looked up, the tested form may be a part): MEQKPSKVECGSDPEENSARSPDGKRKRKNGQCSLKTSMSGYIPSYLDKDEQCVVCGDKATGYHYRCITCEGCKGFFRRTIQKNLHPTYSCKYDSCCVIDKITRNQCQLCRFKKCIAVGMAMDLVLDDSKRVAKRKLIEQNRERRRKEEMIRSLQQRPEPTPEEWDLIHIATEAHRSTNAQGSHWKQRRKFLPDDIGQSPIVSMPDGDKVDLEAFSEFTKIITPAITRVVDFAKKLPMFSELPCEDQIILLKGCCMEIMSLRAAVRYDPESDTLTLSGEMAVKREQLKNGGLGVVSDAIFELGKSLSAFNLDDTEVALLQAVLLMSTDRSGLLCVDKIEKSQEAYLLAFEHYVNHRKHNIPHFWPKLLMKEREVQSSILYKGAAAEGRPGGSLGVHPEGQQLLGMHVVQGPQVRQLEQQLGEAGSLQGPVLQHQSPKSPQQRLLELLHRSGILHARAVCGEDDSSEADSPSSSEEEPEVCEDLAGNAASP
# Outline: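 HepG2 cells transiently transfected with multiplexed GAL4-UAS reporter units for exogenous chimeric THRa1-Gal4; reporter mRNA measured 24 h after dosing by RT-PCR, 6-FAM labelling, HpaI digestion and capillary electrophoresis. Gain-of-signal fitted versus DMSO baseline.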
# [5] = read-out: E-selectin (Homo sapiens) (UniProt P16581); assay: BSK_3C_Eselectin: BioMAP Diversity Plus: 3C Assay for Eselectin Biomarker Activity (AID 2283015); conditions: primary human endothelial cells (HUVEC); actives raise or lower the signal;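 on outcome: cell surface E-selectin protein quantified by ELISA 24 h after dosing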
# Outline: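 Primary human umbilical vein endothelial cells (3C system) were dosed with chemical and cell-surface E-selectin measured by ELISA 24 h later. Bidirectional curve fitting used DMSO as negative control and baseline.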
# [6] = read-out: Interleukin-1 alpha (IL1a), IL1A (gene 3552); assay: BSK_BE3C_IL1a: BioMAP Diversity Plus: BE3C Assay for Interleukin-1 alpha (IL1a) Biomarker Activity (AID 2283016); conditions: primary human bronchial epithelial cells; actives raise or lower the signal
# Outline: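 Human primary bronchial epithelial cells (BE3C system) were dosed with compound and IL-1a measured by ELISA 24 h later. Activity was fitted bidirectionally against DMSO baseline; cytotoxicity was tracked in parallel cultures by SRB total-protein staining.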
# [7] = read-out: Monocyte Chemoattractant Protein-1 (MCP1), CCL2 (gene 6347); assay: BSK_3C_MCP1: BioMAP Diversity Plus: 3C Assay for Monocyte Chemoattractant Protein-1 (MCP1) Biomarker Activity (AID 2283017); conditions: primary human endothelial cells (HUVEC); actives raise or lower the signal
# Outline: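 Primary human umbilical vein endothelial cells (3C system) were exposed to test chemical for 24 h, after which MCP-1 was quantified by ELISA. Activity was fitted bidirectionally against DMSO as negative control and baseline.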
# [8] = read-out: Monocyte Chemoattractant Protein-1 (MCP1), CCL2 (gene 6347); assay: BSK_4H_MCP1: BioMAP Diversity Plus: 4H Assay for Monocyte Chemoattractant Protein-1 (MCP1) Biomarker Activity (AID 2283018); conditions: primary human endothelial cells (HUVEC); actives raise or lower the signal
# Outline: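 Human umbilical vein endothelial cells (4H system) dosed with chemical; MCP-1 measured by ELISA 24 h after dosing. Bidirectional curve fitting against DMSO negative control as baseline; parallel SRB total-protein staining tracks overt cytotoxicity.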
# [9] = read-out: Human Leukocyte Antigen - DR isotype (HLADR), HLA-DRA (gene 3122); assay: BSK_3C_HLADR: BioMAP Diversity Plus: 3C Assay for Human Leukocyte Antigen - DR isotype (HLADR) Biomarker Activity (AID 2283019); conditions: primary human endothelial cells (HUVEC); actives raise or lower the signal;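 on outcome: ELISA of cell-surface HLA-DR on HUVEC 24 h after dosing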
# Outline: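 Primary human umbilical vein endothelial cells (3C system) were dosed with compound and cell-surface HLA-DR was quantified by ELISA at 24 h. Activity was fitted bidirectionally against DMSO as negative control and baseline.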
# [10] = read-out: Interleukin-8 (IL8), CXCL8 (gene 3576); assay: BSK_3C_IL8: BioMAP Diversity Plus: 3C Assay for Interleukin-8 (IL8) Biomarker Activity (AID 2283020); conditions: primary human endothelial cells (HUVEC); actives raise or lower the signal
# Outline: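 Primary human umbilical vein endothelial cells (3C system) were exposed to test chemical for 24 h, then IL-8 was quantified by ELISA. Responses were fitted bidirectionally against DMSO vehicle as baseline.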
# [11] = read-out: Monokine induced gamma interferon (MIG), CXCL9 (gene 4283); assay: BSK_3C_MIG: BioMAP Diversity Plus: 3C Assay for Monokine induced gamma interferon (MIG) Biomarker Activity (AID 2283021); conditions: primary human endothelial cells (HUVEC); actives raise or lower the signal
# Outline: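 Primary human umbilical vein endothelial cells in the 3C system were exposed to chemical for 24 h, after which MIG was quantified by ELISA. Activity was fitted bidirectionally against DMSO as negative control and baseline.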
# [12] = target: human Vitamin D Receptor (VDR), VDR (gene 7421) (UniProt P11473); assay: ATG_VDR_TRANS: Attagene TRANS-FACTORIAL HepG2 Assay for human Vitamin D Receptor (VDR) (AID 2283022; active means hit-call score of the fitted dose curve at least 0.9, where 1 is the maximum)
# human Vitamin D Receptor (VDR), VDR (gene 7421), sequence (P11473 whole entry, looked up, the tested form may be a part): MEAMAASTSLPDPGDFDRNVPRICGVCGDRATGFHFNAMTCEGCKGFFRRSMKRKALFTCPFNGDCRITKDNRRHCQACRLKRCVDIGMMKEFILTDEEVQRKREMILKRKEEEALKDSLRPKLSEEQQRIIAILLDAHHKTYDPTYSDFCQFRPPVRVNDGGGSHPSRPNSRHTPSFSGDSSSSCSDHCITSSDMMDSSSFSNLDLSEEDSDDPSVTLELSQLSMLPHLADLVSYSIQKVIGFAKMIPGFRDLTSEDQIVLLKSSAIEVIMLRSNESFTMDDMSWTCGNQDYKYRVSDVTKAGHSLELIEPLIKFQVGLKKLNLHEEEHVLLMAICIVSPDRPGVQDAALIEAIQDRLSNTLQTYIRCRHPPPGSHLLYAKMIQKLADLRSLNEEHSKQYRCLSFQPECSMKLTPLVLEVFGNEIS
# Outline: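 HepG2 cells were transiently transfected with multiple GAL4-UAS reporter units, so signal reflects exogenous chimeric receptor-Gal4 activity. After 24 h compound exposure, reporter mRNA was measured by RT-PCR, fluorescent labelling and capillary electrophoresis, fitted for gain of signal versus DMSO.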
# [13] = BSK_3C_SRB: Viability Assessment in the BioMAP Diversity Plus: 3C Assay (AID 2283023); conditions: primary human endothelial cells (HUVEC);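 further: fitted both ways against DMSO so a hit may be signal rise or drop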
# Outline: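 Primary human umbilical vein endothelial cells in the 3C system were read 24 h after compound dosing. Total protein was stained with 0.1% sulforhodamine B after 10% TCA fixation and read at 560 nm, with bidirectional fitting against DMSO as baseline.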
# [14] = read-out: Matrix Metallopeptidase 1 (MMP1), MMP1 (gene 4312); assay: BSK_BE3C_MMP1: BioMAP Diversity Plus: BE3C Assay for Matrix Metallopeptidase 1 (MMP1) Biomarker Activity (AID 2283024); conditions: primary human bronchial epithelial cells; actives raise or lower the signal
# Outline: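 Primary human bronchial epithelial cells were dosed with test chemicals, and MMP1 levels were measured by ELISA 24 h later. Data were fitted bidirectionally against DMSO as the negative control and activity baseline.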
# [15] = BSK_3C_Vis: BioMAP Diversity Plus: 3C Assay for Morphology Visualization (AID 2283025); conditions: primary human endothelial cells (HUVEC);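 further: fitted both ways so gain or loss versus DMSO counts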
# Outline: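 Human umbilical vein endothelial cells in the 3C system were imaged by light microscopy 24 h after chemical dosing to record cell morphology. Activity was fitted bidirectionally against DMSO as negative control and baseline; the endpoint serves as a background control.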
# [16] = read-out: Pselectin, SELP (gene 6403); assay: BSK_4H_Pselectin: BioMAP Diversity Plus: 4H Assay for Pselectin Biomarker Activity (AID 2283026); conditions: primary human endothelial cells (HUVEC); actives raise or lower the signal
# Outline: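 Primary human umbilical vein endothelial cells were exposed to test chemical for 24 h, then cell-surface P-selectin was quantified by ELISA. Activity was fitted bidirectionally against DMSO as negative control and baseline.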
# [17] = BSK_4H_SRB: Viability Assessment in the BioMAP Diversity Plus: 4H Assay (AID 2283027); conditions: primary human endothelial cells (HUVEC);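 further: cells exposed to compound for 24 h before staining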;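 on AC50: curves fitted both ways versus DMSO so AC50 may be loss or gain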
# Outline: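 Absorbance at 560 nm of SRB-stained total protein served as the viability read-out in confluent primary human umbilical vein endothelium 24 h after chemical treatment. Curves were fitted bidirectionally against DMSO as negative control.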
# [18] = BSK_BE3C_SRB: Viability Assessment in the BioMAP Diversity Plus: BE3C Assay (AID 2283028); conditions: primary human bronchial epithelial cells;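 on AC50: fitted both ways so AC50 may mark signal gain or loss versus DMSO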
# Outline: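 Human primary bronchial epithelial cells were exposed to test chemicals for 24 h. Total protein in parallel cultures was then measured by staining with 0.1% sulforhodamine B after 10% TCA fixation, with absorbance read at 560 nm. Activity was fitted bidirectionally against DMSO.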
# [19] = read-out: Thrombomodulin, THBD (gene 7056); assay: BSK_3C_Thrombomodulin: BioMAP Diversity Plus: 3C Assay for Thrombomodulin Biomarker Activity (AID 2283029); conditions: primary human endothelial cells (HUVEC); actives raise or lower the signal
# Outline: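 Primary human umbilical vein endothelial cells (3C system) were exposed to chemical for 24 h, then thrombomodulin levels were measured by ELISA. Activity was fitted bidirectionally against the DMSO negative control as baseline.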
# [20] = read-out: Urokinase-type plasminogen activator receptor (uPAR), PLAUR (gene 5329); assay: BSK_4H_uPAR: BioMAP Diversity Plus: 4H Assay for Urokinase-type plasminogen activator receptor (uPAR) Biomarker Activity (AID 2283030); conditions: primary human endothelial cells (HUVEC); actives raise or lower the signal
# Outline: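 Primary human umbilical vein endothelial cells were exposed to chemical for 24 h before cell-surface uPAR was quantified by ELISA. Activity was fitted bidirectionally against the DMSO negative control baseline.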
# E-selectin (Homo sapiens), sequence (P16581 whole entry, looked up): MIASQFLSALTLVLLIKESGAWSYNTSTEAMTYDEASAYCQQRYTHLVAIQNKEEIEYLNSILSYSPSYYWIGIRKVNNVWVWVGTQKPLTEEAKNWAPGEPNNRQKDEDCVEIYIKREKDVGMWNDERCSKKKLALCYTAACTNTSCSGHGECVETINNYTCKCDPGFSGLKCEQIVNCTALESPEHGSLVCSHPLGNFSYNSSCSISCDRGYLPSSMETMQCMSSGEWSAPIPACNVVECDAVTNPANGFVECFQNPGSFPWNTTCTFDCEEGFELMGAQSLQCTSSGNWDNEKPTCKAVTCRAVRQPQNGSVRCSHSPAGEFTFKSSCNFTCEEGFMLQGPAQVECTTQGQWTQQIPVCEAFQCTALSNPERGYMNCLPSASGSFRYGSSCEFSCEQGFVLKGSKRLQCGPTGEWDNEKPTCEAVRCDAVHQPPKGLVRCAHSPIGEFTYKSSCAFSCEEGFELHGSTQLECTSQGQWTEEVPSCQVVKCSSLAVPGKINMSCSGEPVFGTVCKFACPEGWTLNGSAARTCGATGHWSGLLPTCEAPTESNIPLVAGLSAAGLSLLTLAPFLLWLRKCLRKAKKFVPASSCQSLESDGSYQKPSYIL
smiles,measurement,setting,value
CON(C)C(=O)Nc1ccc(Cl)c(Cl)c1,outcome,[1],inactive
same,outcome,[2],inactive
same,outcome,[3],inactive
same,AC50,[4],5.27 µM (active)
same,outcome,[4],inactive
same,outcome,[5],inactive
same,outcome,[6],inactive
same,outcome,[7],inactive
same,outcome,[8],inactive
same,outcome,[9],inactive
same,outcome,[10],inactive
same,outcome,[11],inactive
same,outcome,[12],inactive
same,outcome,[13],inactive
same,outcome,[14],inactive
same,outcome,[15],inactive
same,outcome,[16],inactive
same,outcome,[17],inactive
same,outcome,[18],inactive
same,outcome,[19],inactive
same,outcome,[20],inactive
O=C(Nc1ccccc1)Nc1ccnc(Cl)c1,outcome,[1],inactive
same,outcome,[2],inactive
same,outcome,[3],inactive
same,outcome,[4],inactive
same,outcome,[5],inactive
same,outcome,[6],inactive
same,AC50,[7],9.83 µM (active)
same,AC50,[8],20 µM (active)
same,AC50,[9],20 µM (active)
same,outcome,[10],inactive
same,outcome,[11],inactive
same,outcome,[12],inactive
same,outcome,[13],inactive
same,outcome,[14],inactive
same,outcome,[15],inactive
same,outcome,[16],inactive
same,outcome,[17],inactive
same,outcome,[18],inactive
same,AC50,[19],1.43 µM (active)
same,outcome,[20],inactive
O=C(O)c1nc(Cl)ccc1Cl,outcome,[1],inactive
same,outcome,[2],inactive
same,outcome,[3],inactive
same,outcome,[4],inactive
same,outcome,[5],inactive
same,outcome,[6],inactive
same,outcome,[7],inactive
same,outcome,[8],inactive
same,outcome,[9],inactive
same,outcome,[10],inactive
same,outcome,[11],inactive
same,outcome,[13],inactive
same,outcome,[14],inactive
same,AC50,[15],39 µM (active)
same,outcome,[15],inactive
same,outcome,[16],inactive
same,outcome,[17],inactive
same,outcome,[18],inactive
same,outcome,[19],inactive
same,outcome,[20],inactive
COC(=O)N(OC)c1ccccc1COc1ccn(-c2ccc(Cl)cc2)n1,outcome,[1],inactive
same,outcome,[2],inactive
same,outcome,[3],inactive
same,AC50,[4],3.06 µM (active)
same,AC50,[5],5.33 µM (active)
same,outcome,[6],inactive
same,AC50,[7],19 µM (active)
same,AC50,[8],7.63 µM (active)
same,AC50,[9],7.6 µM (active)
same,AC50,[10],13.5 µM (active)
same,outcome,[11],inactive
same,AC50,[13],20 µM (active)
same,outcome,[14],inactive
same,AC50,[15],13.7 µM (active)
same,AC50,[16],20 µM (active)
same,AC50,[17],10.5 µM (active)
same,AC50,[18],28.1 µM (active)
same,AC50,[19],3.97 µM (active)
same,AC50,[20],20 µM (active)
